nsP2pro primary = CHIKV nsP2 protease inhibition, primary qHTS; Q8JUX6; FRET peptide cleavage, nsP2pro, fluorescence 1 h; Potency, µM (doses to about 24.9 µM), inactives show at the highest dose activity change, negative = inhibition, actives largely listed as inhibitors; 1.1% of 31,000 active; further: nearly all actives have a fitted effect of over 60% in size
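Enzyme 150 nM, substrate 2.5 uM (both final); Tris-HCl 10 mM pH 8.0 + 0.01% Tween 20; cpd up to 25 uM, 7 pts; 15 min preinc., 1 h RT; fluorescence ex 525/em 598.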
CHIKV nsP2 cell = secondary cell-based test for CHIKV nsP2 protease inhibitors. AID 1964100. Potency, µM (series often up to 51.1 µM), without a hit: at the highest dose activity change, negative = inhibition, usual class: inhibitors. 10% of 450 active. cell-based CHIKV nsP2 protease reporter assay. shares compounds with nsP2pro primary; further: nearly all actives have a fitted effect of over 70% in size
Target sequence (Q8JUX6 220-798 limits assumed): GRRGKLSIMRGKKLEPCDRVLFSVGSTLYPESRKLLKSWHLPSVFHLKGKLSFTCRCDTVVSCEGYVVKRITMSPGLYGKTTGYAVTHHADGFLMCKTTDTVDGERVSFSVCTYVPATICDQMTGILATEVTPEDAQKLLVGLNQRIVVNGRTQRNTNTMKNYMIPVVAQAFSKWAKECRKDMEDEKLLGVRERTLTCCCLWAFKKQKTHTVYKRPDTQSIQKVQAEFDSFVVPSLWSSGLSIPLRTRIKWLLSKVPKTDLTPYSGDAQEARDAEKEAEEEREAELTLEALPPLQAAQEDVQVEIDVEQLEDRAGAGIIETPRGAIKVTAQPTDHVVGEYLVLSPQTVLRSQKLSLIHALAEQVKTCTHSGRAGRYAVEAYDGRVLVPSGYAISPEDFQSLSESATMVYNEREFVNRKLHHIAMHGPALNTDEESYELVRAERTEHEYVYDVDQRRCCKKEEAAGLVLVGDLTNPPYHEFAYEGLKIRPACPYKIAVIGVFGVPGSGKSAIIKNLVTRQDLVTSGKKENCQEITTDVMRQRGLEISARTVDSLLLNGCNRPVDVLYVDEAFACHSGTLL
NSP2 full ctr = inhibits full-length CHIKV NSP2 enzyme; AID 1964101; 39% of 410 active; Full-length CHIKV NSP2 protease enzymatic counterscreen; Potency, µM (doses to about 50.7 µM), inactives show at the highest dose activity change, negative = inhibition, most hits filed as inhibitors; shares compounds with nsP2pro primary; further: nearly all actives have a fitted effect of over 65% in size
Furin counter = inhibits human furin in a CHIKV nsP2 protease selectivity counterscreen. shares compounds with nsP2pro primary. Recombinant human furin enzymatic counterscreen, fluorogenic substrate. Potency, µM (highest dose often 50.6 µM), for the others: at the top dose activity change, negative = inhibition, most hits filed as inhibitors. 6% of 410 active
nsP2 NS23 pep = blocks CHIKV nsP2 protease cleavage of endogenous NS2/3 peptide; 34% of 410 active; shares compounds with nsP2pro primary; AID 1964103; Purified CHIKV nsP2 protease, endogenous NS2/3 peptide cleavage; Potency, µM (top dose mostly 51 µM), without a hit: at the highest dose activity change, negative = inhibition, most hits filed as inhibitors; further: nearly all actives have a fitted effect of over 55% in size
Papain counter = selectivity counter-screen for CHIKV nsP2 protease inhibitors: papain. shares compounds with nsP2pro primary. purified papain protease activity, enzymatic inhibition. Potency, µM (series often up to 51 µM), for the others: at the top dose activity change, negative = inhibition, hits mostly inhibitors. 5% of 410 active. AID 1964104
nsP2pro confirm = CHIKV nsP2 protease inhibition, confirmatory qHTS. shares compounds with nsP2pro primary. CHIKV nsP2 protease enzymatic activity, qHTS. Potency, µM (highest dose often 25.5 µM), without a hit: at the highest dose activity change, negative = inhibition, usual class: inhibitors. 43% of 410 active; further: nearly all actives have a fitted effect of over 75% in size
HCV NS3 counter = HCV NS3/4A protease inhibition, counterscreen | HCV NS3/4A protease biochemical counterscreen | Potency, µM (top dose mostly 50.9 µM), usual class: inhibitors | AID 1964106 | shares compounds with nsP2pro primary | 20% of 410 active; further: nearly all actives have a fitted effect of over 55% in size
* marks the source's active call; other numbers are inactive results; [ ] = remark or other dose. This excerpt belongs to a sample that is enriched for hits. The call rests on the fitted dose curve. On the % scale 0 is the no-effect control and ±100 the full control effect; potency means the concentration at half of the fitted maximal effect.

COc1cccc(NC(=S)N2CCN(c3ccc(C(F)(F)F)cc3[N+](=O)[O-])CC2)n1 was read as nsP2pro primary -19%.
`CC[C@H](C)C1NC(=O)[C@H](Cc2ccc(O)cc2)NC(=O)[C@@H](N)CSSC[C@@H](C(=O)N2CCC[C@H]2C(=O)N[C@@H](CC(C)C)C(=O)NCC(N)=O)NC(=O)[C@H](CC(N)=O)NC(=O)[C@H](CCC(N)=O)NC1=O` (some centres not stated) gave nsP2pro primary 17%.
For O=C(N[C@H](c1ccccn1)C1CC(O)C1)c1ccc(Cn2cccn2)o1 (some centres not stated) the results were nsP2pro primary -11%.
Screening Nc1c(-c2ccccc2)nc(Cl)c2c(O)n[nH]c(=O)c12 returned nsP2pro primary 9.9µM*, CHIKV nsP2 cell -2%, NSP2 full ctr -5%, Furin counter -7%, nsP2 NS23 pep inactive, Papain counter 24%, nsP2pro confirm -7% and HCV NS3 counter inactive.
`CCC(=O)OCC(=O)[C@]1(OC(=O)CC)[C@H](C)C[C@H]2[C@H]3[C@H]([C@@H](O)C[C@@]21C)[C@@]1(C)C=CC(=O)C=C1C[C@H]3Cl` gave nsP2pro primary 2%.
Screening O=C(Nc1ccc(Br)c(Br)c1)Nc1cccc(-c2ccncc2)n1 returned nsP2pro primary -6%.
For CCOC(=O)N1CCN(C(=O)Cn2sc3nc(C)cc(C)c3c2=O)CC1 the results were nsP2pro primary 3.9µM*, CHIKV nsP2 cell 24%, NSP2 full ctr inconclusive, Furin counter 3%, nsP2 NS23 pep 21µM*, Papain counter -13%, nsP2pro confirm 4µM* and HCV NS3 counter inactive.
`Clc1ncoc1-c1c[nH]c2ccccc12` gave nsP2pro primary inconclusive, CHIKV nsP2 cell -13%, NSP2 full ctr -18%, Furin counter -2%, nsP2 NS23 pep -26%, Papain counter -13%, nsP2pro confirm -22% and HCV NS3 counter inactive.
`CCC1C(=O)OC23C=C[C@@H]4C(C(=O)O)=CO[C@H](O[C@@H]12)[C@@H]43` (some centres not stated) gave nsP2pro primary -11%.
`c1nc(NCCC2CCCO2)c2cc(-c3ccc4c(c3)OCO4)ccc2n1` (configuration not stated) gave nsP2pro primary inactive.
Screening CCCCN(C)C(=O)Cn1nc(-c2ccc(C(F)(F)F)cc2)ccc1=O returned nsP2pro primary -2%.
Screening CC(=O)N1CCC(N2CCOC[C@H]2c2ncc(-c3ccncc3)[nH]2)CC1 returned nsP2pro primary inactive.
For COC(=O)C[C@H]1C(C)(C)[C@H](OC(C)=O)C2CC3=C4CC(=O)O[C@@H](c5ccoc5)[C@]4(C)CCC3[C@@]1(C)C2=O (some centres not stated) the results were nsP2pro primary -2%[10 µM].
For COc1ccc(CN2CCc3ncc(C(=O)NCc4ccc5c(c4)OCO5)n3CC2)cn1 the results were nsP2pro primary inactive.
`CC1CCCC(C)N1C(=S)Nc1cccc(C(F)(F)F)c1` (configuration not stated) gave nsP2pro primary -1%.
For C=C(C)[C@@H]1CC[C@]2(C(=O)O)CC[C@]3(C)[C@H](CC[C@@H]4[C@@]5(C)CC[C@H](OC(=O)CC(C)(C)C(=O)O)C(C)(C)[C@@H]5CC[C@]43C)[C@@H]12 the results were nsP2pro primary 26%.
Screening CC(C)C1=NOC2(CCN(C(=O)c3ccccc3F)CC2)C1 returned nsP2pro primary -2%[39.2 µM].
`COC(=O)C1=C(C)NC(C)=C(C(=O)OCCc2ccc(N3CCN(C(c4ccccc4)c4ccccc4)CC3)cc2)C1c1cccc([N+](=O)[O-])c1` (configuration not stated) gave nsP2pro primary 1%.
Screening CC(=O)OC[C@]12C[C@H](O)C(C)=C[C@H]1O[C@@H]1[C@H](O)[C@@H](O)[C@@]2(C)[C@]12CO2 returned nsP2pro primary -2%.
`COC(=O)[C@H](O)[C@H]1C(C)(C)[C@H](OC(=O)C(C)C)[C@@]2(O)C(=O)[C@]1(C)C1CC[C@]3(C)C(CC(=O)O[C@H]3c3ccoc3)[C@]13O[C@@H]32` (some centres not stated) gave nsP2pro primary inconclusive, CHIKV nsP2 cell 1%[17.6 µM], NSP2 full ctr inconclusive, Furin counter 4%[17.3 µM], nsP2 NS23 pep -1%[17.2 µM], Papain counter -5%[17.2 µM], nsP2pro confirm inconclusive and HCV NS3 counter inactive.
`CCCSc1ncc(Cl)c(C(=O)N(Cc2ccc(Cl)cc2)Cc2ccco2)n1` gave nsP2pro primary 37%.
CCc1c(C(=O)NNC(=O)[C@@H](O)c2cc(F)cc(F)c2)ccc(O)c1C was read as nsP2pro primary 0%.
CCCSc1oc(-c2cccs2)nc1S(=O)(=O)c1ccc(C)cc1 was read as nsP2pro primary -23%.
`CC1(C)O[C@H]2CC(=O)OC[C@]23[C@H]2CC[C@@]4(C)[C@H](c5ccoc5)OC(=O)[C@H]5O[C@]54[C@]2(C)C(=O)C[C@@H]13` gave nsP2pro primary -13%.
O=C(Nc1ccc(-c2nc3ccccc3[nH]2)cc1)c1ccc2ncsc2c1 was read as nsP2pro primary 11µM*.
Cc1nccn1CC1CCc2c(c3ccccc3n2C)C1=O (configuration not stated) was read as nsP2pro primary 61%.
For Cc1c(Cl)c(C)[n+]([O-])c(Cl)c1-c1noc(-c2cc(O)c(O)c([N+](=O)[O-])c2)n1 the results were nsP2pro primary 57%.
For CC(C)C(=O)OCC(=O)[C@@]12OC(C3CCCCC3)O[C@@H]1C[C@H]1[C@@H]3CCC4=CC(=O)C=C[C@]4(C)[C@H]3[C@@H](O)C[C@@]12C (some centres not stated) the results were nsP2pro primary -7%.
CC(Cc1ccccc1)C(=O)Nc1ccc(Cl)cc1C(=O)O (configuration not stated) was read as nsP2pro primary inactive.
Screening Cc1ncc(CO)c(C=O)c1O returned nsP2pro primary 0%.
Screening C=C(C)CNc1ccc(C(C)C(=O)O)cc1 (configuration not stated) returned nsP2pro primary 8.8µM*, CHIKV nsP2 cell 1%, NSP2 full ctr -5%, Furin counter -5%, nsP2 NS23 pep -14%, Papain counter -5%, nsP2pro confirm -16% and HCV NS3 counter inactive.
For Cc1ccc(-c2ccc(=O)n(CC(=O)N(C)C(C)c3ccco3)c2)cc1 (configuration not stated) the results were nsP2pro primary inactive.
